# Measured values published in PubChem BioAssay AID686979 (National Center for Advancing Translational Sciences (NCATS), 2013).
# The campaign covered roughly 420,000 compounds. About 50,000 (12%) were called active. About 26% were inconclusive and are not listed. Calls come from the whole dose curve; as a rule, active = well fitted inhibition curve with a large enough effect; inconclusive = small, poorly fitted or top-dose-only effect; inactive = flat fitted curve, though single readings scatter. The full list was thinned out, with actives kept by preference.
# Assay: qHTS for Inhibitors of human tyrosyl-DNA phosphodiesterase 1 (TDP1): qHTS in cells in presence of CPT; note: nearly all actives have a fitted effect of over 55% in size
# Conditions: chicken DT40 Tdp1-/-;hTDP1 cells + 20 nM CPT, ATP luminescence, 48 h; series mostly up to 46.2 µM; activity change, negative = growth inhibition: at the top concentration
# How it was run: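 Cell growth measured by CellTiter-Glo luminescence after a minimum 48 h, 37 C compound exposure with 20 nM CPT in Tdp1-knockout DT40 cells stably expressing hTDP1, seeded 400/well; qHTS titration format.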
# % is set by controls: 0 for no effect and ±100 for the full control effect; potency is the fitted concentration of half-maximal effect.
Structure (SMILES),"activity change, negative = growth inhibition",Potency
COCCn1c(=O)c(-c2ccc(OC)cc2)nc2cnc(Oc3cccc(Cl)c3)nc21,4.38% (inactive),–
CC(=O)c1ccc(F)c(-c2cc(C)cc3c2OC(CNC(=O)Cc2c[nH]c4ccccc24)C3)c1 (configuration not stated),11.9% [at 9.04 µM] (inactive),–
CCOC(=O)c1c(C)oc2ccc(N(C(=O)c3ccncc3)S(=O)(=O)c3ccc(CC)cc3)cc12,–,5.8 µM (active)
COc1ccc(NC(=O)NNC(=O)COc2cc(C)c(Cl)c(C)c2)c(OC)c1,-9.26% (inactive),–
COc1ccc(OC)c(NC(=O)c2sc3nc(C)cc(C)c3c2N)c1,-1.45% (inactive),–
O=C(Cc1ccc(S(=O)(=O)N2CCOCC2)s1)Nc1ccc(Br)c(C(F)(F)F)c1,–,14.6 µM (active)
COc1ccc(C2CC(c3cccs3)=NN2C(=O)COC(=O)c2cc3ccccc3cc2O)cc1OC (configuration not stated),-18% (inactive),–
CCN(CC(=O)NCc1ccc(F)cc1)S(=O)(=O)c1ccc(Cl)s1,-18% (inactive),–
CCOc1ccccc1NC(=O)Cc1cccs1,-0.43% (inactive),–
Cc1ccc(CNC(=O)COC(=O)C2CCC2)cc1,-1.47% (inactive),–
CCOC(=O)COc1ccc([N+](=O)[O-])cc1,3.15% (inactive),–
CC(=O)O[C@H]1CC[C@@]2(C)[C@@H](CC[C@@H]3[C@@H]2CC[C@]2(C)[C@@H](C(C)(C)O)C[C@@H]32)C1,-27.7% (inactive),–
Cc1ccc(C(=O)NNC(=O)c2ccc3c(c2)OCCO3)cc1,0.534% (inactive),–
O=C(COC(=O)c1ccc(O)cc1O)c1ccc2c(c1)OCCO2,-7.19% (inactive),–
CCOC(=O)[C@]12CCCC=C1N(CCC1=CCCCC1)C(=O)[C@H](CC(=O)N1CCCCC1)C2,–,7.31 µM (active)
COC(=O)C1=NNC2(c3ccc(C)cc3)C(=O)N(c3cccc(C)c3C)C(=O)C12 (configuration not stated),-9.35% (inactive),–
O=C(c1cc(-c2ccc(Cl)s2)nc2ccccc12)N1CCOCC1,-5.37% (inactive),–
CCc1ccc(OCC(O)CN2CCN(CCO)CC2)cc1 (configuration not stated),4.93% (inactive),–
CCOC(=O)c1nnn(-c2nonc2-n2cccc2)c1CN1CCOCC1,-16.2% (inactive),–
COc1ccccc1NC(=O)c1oc2ccccc2c1NC(=O)C(C)C,–,10.3 µM (active)
Cc1cc(C)cc(C(=O)NC(CC(N)=O)c2ccc(N3CCC(N4CCCCC4)CC3)c([N+](=O)[O-])c2)c1 (configuration not stated),2.09% (inactive),–
Cc1sc2ncnc(N3CCC(C(=O)NNC(=O)c4ccc(F)cc4)CC3)c2c1C,–,18.4 µM (active)
CCN(Cc1ccccc1)C(=O)Cc1ccc(OC)c(S(=O)(=O)N2CCOCC2)c1,-24.5% (inactive),–
CCCN1C2CCCC1CC(NC(=O)NC13CC4CC(CC(C4)C1)C3)C2 (configuration not stated),–,16.4 µM (active)
CCOc1ccc(-n2c(O)c(/C=N/Nc3nc(C)cc(C)n3)c3ccccc3c2=O)cc1,–,2.59 µM (active)

Structure (SMILES),"activity change, negative = growth inhibition",Potency
Cc1ccc(SC(CC(=O)c2ccc(C(C)(C)C)cc2)C(=O)O)cc1 (configuration not stated),–,3.66 µM (active)
COc1ccc(S(=O)(=O)N2CCCCCC2)cc1C(=O)N(C)Cc1cccc(OC)c1OC,-28.8% (inactive),–
COc1ccc(S(=O)(=O)N2CCOCC2)cc1C(=O)NC1CCCCC1,-6.97% (inactive),–
Cc1c(C#N)c(NC(=O)c2ccccc2)n(Cc2ccccc2)c1C,-20.1% (inactive),–
Cc1cc([N+](=O)[O-])nn1Cc1ccc(F)cc1,0.664% (inactive),–
Cn1c(Nc2cccc(Cl)c2)nc2ccccc21,-28.2% (inactive),–
CCN(Cc1ccccc1)Cc1c(O)ccc2c(=O)c(-c3ccc(Cl)cc3Cl)coc12,0.932% (inactive),–
CN(Cc1ccccc1)C(=O)C(=O)c1cn(CC(=O)N2CCCC2)c2ccccc12,-23.2% (inactive),–
Cc1ccc(-c2nnn(CC(=O)N(Cc3ccco3)C(C(=O)NC(C)(C)C)c3ccncc3)n2)o1 (configuration not stated),20.6% (inactive),–
Cc1ccnc(NC(=O)c2ccc(Cl)c([N+](=O)[O-])c2)c1,-10.8% (inactive),–
CCn1c(CNC(=O)c2ccc(OC)c(OC)c2)nnc1SCC(=O)Nc1ccccc1,12.4% (inactive),–
C[C@@H]1NS(=O)(=O)c2cc(Cl)ccc2O[C@@H]1c1ccccc1,-1.11% (inactive),–
O=C(c1cccc(Cn2cccn2)c1)N1CCOc2c(cc(-c3csc4ccccc34)cc2OC2CCOC2)C1 (configuration not stated),–,18.4 µM (active)
CCc1noc(C)c1C(=O)N1CCN(S(=O)(=O)c2cccc(C(F)(F)F)c2)CC1,0.576% (inactive),–
C=CCC[C@@H](CCCCC)OC(=O)/C=C/[C@@H](O)[C@H](O)C[C@H](O)CC=C,–,23.1 µM (active)
C=CCOc1ccc(Cl)cc1CNCCCN1CCOCC1,-16.9% (inactive),–
O=C(COc1ccccc1)OCc1cc(=O)n2nc(-c3cccs3)sc2n1,-2.16% (inactive),–
O=C(COC(=O)/C=C/c1cccc(Cl)c1)NCCc1ccccc1,0.178% (inactive),–
Cc1ccc(S(=O)(=O)N2CCCC2C(=O)NCc2ccco2)cc1 (configuration not stated),-23.3% (inactive),–
COC(=O)c1cc(NC(=O)CC2C(=O)NCCN2C(=O)c2ccc(F)cc2)cc(C(=O)OC)c1 (configuration not stated),-7.17% (inactive),–
COc1cc(NC(=O)CCS(=O)(=O)c2ccc3c(c2)oc(=O)n3C)cc(OC)c1,1.78% (inactive),–
COc1cccc(CNc2nccn(-c3ccc(OC)c(OC)c3)c2=O)c1,1.62% (inactive),–
CCOc1ccc(-c2cc(C(=O)N/N=C/c3ccc(O)cc3)c3ccccc3n2)cc1,–,1.84 µM (active)
Cc1noc(C)c1C(=O)N1CCOCC1,-8.25% (inactive),–
COc1cc(/C=N/NC(=O)CNC(=O)c2ccncc2)ccc1OC(C)=O,11% (inactive),–

Structure (SMILES),"activity change, negative = growth inhibition",Potency
CNC(=O)COc1ccc(S(=O)(=O)Nc2ccccc2)cc1,3.15% (inactive),–
Cc1cc(NC(=O)Nc2c[nH]c(=O)[nH]c2=O)ccc1Br,-16.6% (inactive),–
O=C(c1ccc(F)cc1)C1CCN(Cc2cn[nH]c2-c2ccccc2)CC1,-2.03% (inactive),–
Cc1cc([N+](=O)[O-])ccc1NC(=O)C1CCCO1 (configuration not stated),0.207% (inactive),–
CC(=O)N(O)CCCCCNC(=O)CCC(=O)N(O)CCCCCNC(=O)CCC(=O)N(O)CCCCCNC(=O)CCC(=O)O,18.6% (inactive),–
O=C(CCCn1c(=O)c2sccc2n(CC(=O)NCC2CCCO2)c1=O)NCc1ccco1 (configuration not stated),2.51% (inactive),–
Cc1ccc(SCC(=O)NNC(=O)c2ccc(S(C)(=O)=O)cc2)cc1,–,inactive
O=C(NC(=S)Nc1ccc(Cl)cc1Cl)C1CC1,–,20.6 µM (active)
COc1cccc(-c2ccc3c(c2)S(=O)(=O)c2cccc(C(=O)O)c2C3=O)c1OC,3.38% (inactive),–
CCN(CC)CCCC(C)n1c2nc(=O)[nH]c(=O)c-2nc2cc(Cl)ccc21 (configuration not stated),–,8.2 µM (active)
CC1(C)CN(CCc2ccccc2)C(=O)[C@H]1CC(=O)Nc1ccc(Br)cc1,-10.9% (inactive),–
CCCCC(=O)Nc1nnc(S(=O)(=O)N(C)Cc2ccco2)s1,-2.86% (inactive),–
O=C1NC(c2ccccc2)CCC1(Cl)Cl (configuration not stated),3.71% (inactive),–
NS(=O)(=O)c1ccc(NC(=O)COC(=O)c2cc3ccccc3oc2=O)cc1,-17.9% (inactive),–
CC(C)COc1ccc(C(=O)OCC(=O)NCCC2=CCCCC2)cc1,-14.1% (inactive),–
COc1cc2c(=O)n(C)c3ccccc3c2cc1OC,–,13 µM (active)
COc1ccccc1NS(=O)(=O)c1ccc(C)c(C(=O)NNC(=O)c2csc(N3CCOCC3)n2)c1,0.108% (inactive),–
O=C(OCC(=O)N1CCOCC1)c1ccc2ccccc2c1,1.63% (inactive),–
CC(C)[C@H](NC(=O)N1c2ccccc2NC(=O)[C@@H]1C(C)C)C(=O)N[C@H](C(=O)O)c1ccccc1,-2.73% (inactive),–
COc1ccc(C2CC(=O)Nc3c2c(=O)nc2c(C)cccn32)cc1OC (configuration not stated),-19.8% (inactive),–
Cc1ccc(NC(=O)[C@H](Cc2ccccc2)NC(=O)CC[C@H]2O[C@@H](n3ccc(=O)[nH]c3=O)[C@H](O)[C@@H]2O)cc1C,-6.82% (inactive),–
CC(=O)c1c(C)[nH]c(C(=O)OCC(=O)Nc2sc3c(c2C#N)CCCC3)c1C,–,16.4 µM (active)
COc1ccc(NC(=O)c2cc3cc(C)ccc3n2C)cc1,-22.3% (inactive),–
Cc1cccc(CC2(O)C(=O)Nc3ccccc32)n1 (configuration not stated),-19.8% (inactive),–
CN(Cc1nc2ccccc2s1)C(=O)c1ccc(F)cc1,-8.72% (inactive),–

Structure (SMILES),"activity change, negative = growth inhibition",Potency
CC(=O)N1CC[n+]2c(-c3ccc([N+](=O)[O-])cc3)csc21,–,18.4 µM (active)
Cc1ccc2nc(-c3ccc(Br)cc3)cn2c1,1.32% (inactive),–
O=C(NN=Cc1ccc2c(c1)CCC2)c1ccccc1O,-23% (inactive),–
COc1ccc(NC(=O)CN(C)C(=O)c2cc(C)oc2C)cc1,3.81% (inactive),–
COCCCC1CCN(C(=O)C2CCC(=O)N(C3CCCCCC3)C2)CC1 (configuration not stated),-49.8% (inactive),–
CCCN(CC(=O)Nc1ccccc1C)C(=O)c1ccc2[nH]c3c(c2c1)CC(C)CC3 (configuration not stated),–,20.6 µM (active)
Cc1ccccc1-n1cc(CNC(=O)C2CCC(=O)N(C3CC3)C2)cn1 (configuration not stated),-20.8% (inactive),–
Cn1ncc([N+](=O)[O-])c1C(=O)Nc1cc(Cl)ccc1Cl,13.4% (inactive),–
COC(=O)c1ccc(CN2C(=O)NC(c3ccccc3)(c3ccccc3)C2=O)o1,-4.55% (inactive),–
CC(OC(=O)c1cccc(S(=O)(=O)N2CCOCC2)c1)C(=O)NCC1CCCCC1 (configuration not stated),-12.7% (inactive),–
CCOc1ccc(NC(=O)CN(C)C(=O)c2cccc(S(=O)(=O)N3CCCC3)c2)cc1OCC,6.25% (inactive),–
Cc1ccccc1NC(=O)CSc1ccc2nnc(-c3ccccn3)n2n1,-15.4% (inactive),–
COC(=O)C1=C(NC(=O)C(C)(C)C)CCS1,-7.7% (inactive),–
CCOC(=O)c1c(SCC(=O)Nc2cccc(C)c2C)nc(=O)[nH]c1C,-25.5% (inactive),–
O=C(Nc1ccc2c(c1)OCO2)C1CC(c2c(F)cccc2Cl)=NO1 (configuration not stated),-29.9% (inactive),–
O=C(Nc1ccccc1Cl)N1CCC(CN2CCCCC2)CC1,-22.8% (inactive),–
CC(=O)OCC(=O)C1(O)CCC2C3CC(C)C4=CC(=O)CCC4(C)C3C(O)CC21C (configuration not stated),-6.1% (inactive),–
O=C(NNC(=S)NC(=O)c1cn(-c2ccccc2)nc1-c1ccccc1)c1ccncc1,–,14.6 µM (active)
Cc1nnc(SCC(=O)NC(=O)NC2CCCC2)n1N,-4.7% (inactive),–
O=C(NCc1cccc(CNC(=O)Nc2cccc(O)c2)c1)Nc1cccc(O)c1,-20.5% (inactive),–
CCCc1ccc(C(O)c2ncc(-c3cccc(OC)c3)[nH]2)cc1 (configuration not stated),–,16.4 µM (active)
NC(=O)Cn1cc(/C=N\NS(=O)(=O)c2ccccc2)c2ccccc21,-4.65% (inactive),–
